# Assay results from PubChem BioAssay (NCI).
# The panel holds about 83,000 compounds, 20% with a hit somewhere; the sample as a whole holds those more often.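 Activity criterion: percent growth below 10, measured after cells in 96-well plates were exposed to a single compound concentration for 48 hours.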 Values without a mark were called inactive. Active and inactive are the calls of the source.
# Tested on: KM12 colon
# Assay: NCI-60 one-dose screen, 48 h (100 = growth as untreated, 0 = no growth, -100 = all killed)
# Conditions: 10 µM unless noted
row,Compound,growth
1,NCCNc1nc(Nc2ccc(-c3nc4ccccc4[nH]3)cc2)c2cn[nH]c2n1,25.2%
2,Clc1ccc2c(NCCCCNc3nc(N4CCCCC4)nc4ccccc34)ccnc2c1,19.6%
3,Cc1cc(C)nc(SC2=C(Nc3ccc(C)c(Cl)c3)C(=O)N(Cc3ccccc3)C2=O)n1,66.2% [30 µM]
4,O=c1c(F)cn(Cc2ccccc2CCl)c(=O)n1Cc1ccccc1CCl,-16.2% (active)
5,C=CC(=O)Nc1cccc(Nc2nc(SC)nc(-c3cccc([N+](=O)[O-])c3)c2C#N)c1,90.5%
6,COc1ccc(C(=O)COc2cccc(/C=C3\CSc4ccccc4C3=O)c2)cc1,-77.3% (active)
7,CC(O)CN(CC(C)O)c1ccc2c(c1)Cc1cc([N+](=O)[O-])ccc1-2 (centres undefined),85.3%
8,CCOC(=O)c1sc(Nc2ccc(Cl)cc2)nc1C,-1.62% (active)
9,CC/C=C\C[C@H]1C/C=C2/C(=O)C=C[C@H]2C/C=C\CCCC(=O)O1,-3.28% (active)
10,O=C1CC[C@H](c2ccc(O)c3c2C(=O)[C@@H]2O[C@@H]2C3=O)c2cccc(O)c21,85.1%
11,O=C(Cc1ccc(/C=C/C(=O)c2ncc[nH]2)cc1)Nc1ccccc1,12.8%
12,Cc1cc(C)nc(SC2=C(Nc3cccc(Cl)c3C)C(=O)N(Cc3ccccc3)C2=O)n1,53.2% [30 µM]
13,CSc1ccc(SC2c3ccc(C)cc3Oc3nc(N)c(C#N)c(N)c32)cc1 (centres undefined),-42.3% (active)
14,C(=C\c1nccc2c1[nH]c1ccccc12)/c1ccccc1,15.6%
15,CCCSc1ccc2nc(NC(=O)OC)[nH]c2c1,14%
16,CCCc1cc(=O)n2c(C(=O)Nc3ccc(F)cc3)c(C(=O)Nc3ccc(F)cc3)sc2n1,84.9% [30 µM]
17,COc1ccccc1Nc1nc(-c2cc3cccc(C(F)(F)F)c3oc2=O)cs1,3.87% (active)
18,O=Nc1c(O)c(Cl)cc2ccccc12,79.5%
19,CCC([N+](=O)[O-])S(=O)(=O)c1ccc(C)cc1 (centres undefined),136%
20,Clc1ccc2c(NCCNc3nc(N4CCCCC4)nc4ccccc34)ccnc2c1,7.18% (active)

row,Compound,growth
1,CC(C)(CCCN=C(N)Nc1ccc(Cl)cc1)c1ccc(F)cc1,57.5%
2,CCCOc1ccc2nc(NC(=O)OC)[nH]c2c1,5.74% (active)
3,O=C(COc1cccc(/C=C2\CSc3ccccc3C2=O)c1)Nc1nccs1,-39.7% (active)
4,O=C(COc1cccc(/C=C2\COc3ccc(Cl)cc3C2=O)c1)c1ccc(Cl)cc1,77.1%
5,Cc1cn2c(/C=C3/C(=O)Nc4c3ccc3ccccc43)c(C(F)(F)F)nc2s1,15.3%
6,O=C1/C(=C/c2ccccc2O)N=C2SCCCN12,90.2%
7,COc1cc2c(cc1-c1c(C)noc1C)ncc1nc(C3CCCCC3)n([C@H](C)COC(F)F)c12,46.3%
8,COc1cccc(-c2nc(SCC(=O)Nc3ccc(C(=O)/C=C/c4ccc(OC)c(OC)c4)cc3)[nH]c(=O)c2C#N)c1,81.5%
9,CC(C)n1c(/C=C/[C@@H](O)C[C@@H](O)CC(=O)O)c(-c2ccc(F)cc2)c2ccccc21,87.5%
10,O=c1oc2c(C(F)(F)F)cccc2cc1-c1csc(Nc2ccc(OCCF)cc2)n1,2.28% (active)
11,Cc1nc(Nc2ccc(F)c(Cl)c2)sc1C(=O)O,-3.33% (active)
12,CCOc1nc(-c2ccccc2)cc2c(O)c(C(=O)O)[nH]c(=O)c12,93.4%
13,Cc1cc2c3ccccc3ccc2[n+]2ccccc12,25.9%
14,Cc1oc(-c2ccc(Cl)cc2Cl)cc1C(=O)Nc1nccs1,98.7%
15,CC/C=C\C[C@H](O)C/C=C1/C(=O)C=C[C@@]1(C)C/C=C\CCCC(=O)OC,102%
16,COc1ccc(C(=O)COc2ccc(/C=C3\COc4ccc(OC)cc4C3=O)cc2)cc1,68.4%
17,CC[C@@H]1O[C@H](O[C@@H](c2cnc[nH]2)[C@H](NC(=O)c2nc([C@H](CC(N)=O)NC[C@@H](N)C(N)=O)nc(N)c2C)C(=O)N[C@H](C)[C@H](O)[C@H](C)C(=O)N[C@@H](C(=O)NCCc2nc(-c3nc(C(=O)NCCCCN=C(N)N)cs3)cs2)[C@@H](C)O)[C@H](O[C@@H]2O[C@H](CO)[C@H](O)[C@H](OC(N)=O)[C@@H]2O)[C@H](C)[C@@H]1C,57.9%
18,CN1CCN(c2ccc3nc(-c4ccc(OCCCCN5CCN(CCCCN6C(=O)c7cccc8cccc(c78)C6=O)CC5)cc4)[nH]c3c2)CC1,86.8%
19,O=C1c2c(O)cc(O)cc2-c2c(-c3ccc(O)cc3)oc3cc(O)cc1c23,58.3%
